Screens from PubChem.
The full list was thinned out, with hits kept by preference.
NPSR antag: qHTS Assay for Antagonists of the Neuropeptide S Receptor: cAMP Signal Transduction. Potency, µM (doses to about 38.3 µM), inactives show at the highest dose activity change, negative = inhibition, most hits filed as inhibitors. 220,000 tested, 1% active. CHO-NPSR cells, cAMP TR-FRET, antagonist mode; also: potency is read from the fitted curve at half-maximal effect; % is scaled to controls: 0 for no effect and ±100 for the full control effect; nearly all actives have a fitted effect of over 50% in size
RXFP1 agonist: qHTS Assay for Agonists of the Relaxin Receptor RXFP1. Relaxin receptor 1 (Homo sapiens), Q9HBX9. HEK293T-RXFP1 cAMP TR-FRET, 30 min; response scale: percent of porcine relaxin response, buffer zero. Potency, µM (highest dose often 57.5 µM), inactives show at the highest dose activation, usual class: activators. 370,000 tested, 0.3% active; also: potency is read from the fitted curve at half-maximal effect; % is scaled to controls: 0 for no effect and ±100 for the full control effect; nearly all actives have a fitted effect of over 60% in size
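Agonist response is measured as cAMP accumulation in an RXFP1-transfected HEK293T line under PDE4 inhibition. Values are scaled between buffer-only and 29 nM porcine relaxin, and EC50s come from standard Hill equation fits.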
HEK293 tox: qHTS of GLP-1 Receptor Inverse Agonists: Cytotox Screen; HEK293 cAMP-luciferase reporter cells, luminescence, 24 h; Potency, µM (top dose mostly 38.3 µM), inactives show at the top dose activity change, negative = inhibition, actives largely listed as inhibitors; 410,000 tested, 0.13% active;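 also: loss of luciferase light is scored as toxicity; potency is read from the fitted curve at half-maximal effect; % is scaled to controls: 0 for no effect and ±100 for the full control effect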
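Seeding density was 200 cells/uL; after overnight-length (12 h) culture, 23 nL compounds went on for 24 h at 37 °C. Readout used a luciferase detection reagent, luminescence taken after 12 min at room temperature.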
TSHR antag: Antagonists of the Thyroid Stimulating Hormone Receptor: HTS campaign | activity change, negative = inhibition, % at 11.5 µM | 330,000 tested, 0.2% active | Thyrotropin receptor (Homo sapiens), P16473 | TSHR-expressing cells, TSH-stimulated cAMP HTRF, 2 h; stronger effect = lower value;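 active = activity change below a set negative limit, meaning inhibition stronger than a set level, cut at about -70% in these data; inconclusive = activity change between two set negative limits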; also: % is scaled to controls: 0 for no effect and ±100 for the full control effect
Target sequence (P16473 whole entry, looked up): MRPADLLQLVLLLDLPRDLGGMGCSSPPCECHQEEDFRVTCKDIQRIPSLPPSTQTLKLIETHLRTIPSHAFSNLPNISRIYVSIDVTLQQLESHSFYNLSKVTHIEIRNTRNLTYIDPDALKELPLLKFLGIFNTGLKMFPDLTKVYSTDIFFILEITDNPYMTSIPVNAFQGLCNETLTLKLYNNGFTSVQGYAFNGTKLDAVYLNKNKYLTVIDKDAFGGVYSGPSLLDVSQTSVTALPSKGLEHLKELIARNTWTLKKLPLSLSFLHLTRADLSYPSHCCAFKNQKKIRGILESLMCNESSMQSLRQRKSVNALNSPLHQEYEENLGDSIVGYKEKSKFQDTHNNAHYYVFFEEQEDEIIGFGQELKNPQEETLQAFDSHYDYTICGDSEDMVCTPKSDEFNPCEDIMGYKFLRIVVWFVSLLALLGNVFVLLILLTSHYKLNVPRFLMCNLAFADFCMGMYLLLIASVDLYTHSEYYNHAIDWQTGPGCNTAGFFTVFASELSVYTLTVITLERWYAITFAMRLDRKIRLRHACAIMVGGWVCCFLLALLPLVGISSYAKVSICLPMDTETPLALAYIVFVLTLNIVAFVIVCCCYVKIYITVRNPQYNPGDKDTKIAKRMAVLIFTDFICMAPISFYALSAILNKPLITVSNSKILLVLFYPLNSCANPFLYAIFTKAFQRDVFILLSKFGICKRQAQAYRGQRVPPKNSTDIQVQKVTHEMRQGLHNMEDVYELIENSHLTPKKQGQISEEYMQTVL
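Read-out is FRET at 665 nm (cryptate excitation 337 nm) from a cryptate-tagged anti-cAMP antibody, competed by cell cAMP against cAMP-d2. Compounds are tested on freshly harvested TSHR cells challenged with 4nM TSH (EC80) for 2 hours at 37 deg C.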
RXFP1 antagonist: qHTS Assay for Antagonists of the Relaxin Receptor RXFP1 | Relaxin receptor 1 (Homo sapiens), Q9HBX9 | HEK293-RXFP1, relaxin-stimulated cAMP HTRF, 30 min; stronger effect = lower value | activity change, negative = inhibition, % at 57.5 µM | 350,000 tested, 0.59% active | AID 1259400, 2018;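 active = activity change of -60% or lower, but not beyond a set lower limit; inconclusive = change between -60% and -40%, or beyond the set limit; inactive = change above -40%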; also: % is scaled to controls: 0 for no effect and ±100 for the full control effect
PTHR1 agonist: qHTS for PTHR1 Agonists: Primary Screen | Parathyroid hormone/parathyroid hormone-related peptide receptor (Homo sapiens), Q03431 | HEK293 GP2 PTHR1 cells, GloSensor cAMP luminescence, 1 h | Potency, µM (series often up to 115 µM), for inactives: at the top dose activation, usual class: activators | 410,000 tested, 0.075% active; also: potency is read from the fitted curve at half-maximal effect; nearly all actives have a fitted effect of over 55% in size
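HEK-293-derived GP2 cells expressing PTHR1 and a GloSensor cAMP reporter, 3,000/well, plated overnight, given luciferin plus IBMX (each 0.5 mM as added) for 1 h at 37 °C, then compound for 1 h at 37 °C. Luminescence was read after 15 min at room temperature.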
* hit, by the source's call; i = inactive; ? = inconclusive; nt = not tested or not shown; ! = repeats disagree; [ ] = another dose, or the depositor's remark. Unless noted, calls follow the shape of the dose curve; as a rule, active = well fitted curve in the direction sought with a large enough effect; inconclusive = small, poorly fitted or top-dose-only effect, or another doubt; inactive = no such curve, though single readings can be large; an effect the other way counts as inactive or inconclusive.

SMILES	NPSR antag	RXFP1 agonist	HEK293 tox	TSHR antag	RXFP1 antagonist	PTHR1 agonist
C1CN2CCC1CC2	nt	nt	nt	nt	-8	nt
CCOC(=O)c1c(C)n(-c2ccc(C)cc2)c2c(C(C(C)=O)C(=O)O)c(Br)c(O)c(O)c12 (configuration not stated)	10µM*	0%	?	13	-29	-47%[57.5 µM]
CC(C)N1C(=O)/C(=C/C=C/c2ccco2)C(=O)N(Cc2ccco2)C1=O	?	0%	?	-8	-77*	-27%
C=CCC1=C(C)C(OC(=O)C2C(C=C(C)C)C2(C)C)CC1=O (configuration not stated)	nt	nt	nt	nt	-70*	nt
COc1cc(CC(C)N)c(OC)cc1C (configuration not stated)	nt	nt	nt	nt	-6	nt
COc1ccccc1C(=O)Nc1ccc2nc(SCC(=O)N3CCCc4ccccc43)sc2c1	nt	?	-13%	nt	-9	i
CCOc1ccc(-c2cc(C)[n+](CCc3ccc(OC)c(OC)c3)c(-c3ccc(OCC)cc3)c2)cc1	nt	2%	?	-3	-84*	-53%
O=c1[nH]c(=S)[nH]c(O)c1N=Nc1ccc(S(=O)(=O)N2CCc3ccccc32)cc1	-21%	0%	10%	-21	-100*	-19%
Cc1cccc(OCCn2cccc2/C=C2/C(=O)NC(=O)N(Cc3ccco3)C2=O)c1	13%	1%	-2%	5	-68*	i
CC(C)C[C@H]1C(=O)N2CCCC2[C@]2(O)O[C@](NC(=O)[C@@H]3C=C4c5cccc6[nH]cc(c56)CC4N(C)C3)(C(C)C)C(=O)N12 (some centres not stated)	?	4%	4%	-10	nt	-54%
CC(C)[C@@]1(NC(=O)[C@@H]2C[C@@H]3c4cccc5[nH]cc(c45)C[C@H]3N(C)C2)O[C@@]2(O)[C@@H]3CCCN3C(=O)[C@H](Cc3ccccc3)N2C1=O	2µM*	-1%	5%	14	nt	-1%
C=C1C(=O)C23C(O)C1CCC2C12CCCC(C)(COC(C)=O)C1C(O)C3(O)OC2 (configuration not stated)	nt	nt	2.5µM*	nt	-117*	-93%
CCOC(=O)C1CCCN(c2ccc([N+](=O)[O-])c3nonc23)C1 (configuration not stated)	-20%	12%	10µM*	-10	8	-23%
CCOC(=O)c1c(-n2c(C)cc(/C=C3/C(=O)NC(=O)N(CC)C3=O)c2C)sc2c1CCCC2	nt	nt	-1%	nt	-3	-25%[57.5 µM]
Nc1c(C(=O)OC2CCCCC2)c2nc3ccccc3nc2n1CC1CCCO1 (configuration not stated)	?	2%	3%	-12	-62*	i
CCc1cc(-c2nnn(CCC3COCCO3)c2CC)cc(CC)c1-c1cn(Cc2ccc3ccccc3c2)nn1 (configuration not stated)	nt	nt	4%	nt	8	-64%
CCOC(=O)C1(c2ccccc2)CCN(CCc2ccc(N)cc2)CC1	nt	nt	nt	nt	-13	nt
CCS(=O)(=O)c1ncc(Cl)c(C(=O)N(Cc2ccccc2)c2ccc(OC)cc2)n1	nt	-1%	?	nt	?	i
Cc1ccc(NC(=O)c2nc(S(=O)(=O)Cc3ccc(F)cc3)ncc2Cl)cc1C	nt	2%	?	nt	?	-37%
COC(=O)C1=C(c2ccc(-c3ccccc3)c(F)c2)C[C@@H]2CC[C@H]1N2C(=O)NCCc1ccccc1	nt	0%	-8%	-71*	nt	-8%
O=C1NC(=O)C(=Cc2ccc(N3CCN(C(=O)c4ccccc4)CC3)c([N+](=O)[O-])c2)C(=O)N1	8%	-1%	0%	-3	-75*	i
Cc1nnc(N2CCC(C(=O)NCc3ccc(N(C)C)cc3)CC2)c2nn(-c3ccccc3)c(C)c12	nt	9%	10%	nt	-10	?
CC(C(O)c1ccccc1)N(C)C/C=C/c1ccccc1 (configuration not stated)	nt	nt	nt	nt	-9	nt
Cc1cc(NC(=O)c2cc(-c3cccc(Cl)c3)on2)nn1Cc1ccc(Cl)cc1	nt	2%	-2%	nt	2	-42%
C[C@]12Cc3cn[nH]c3C[C@@H]1CC[C@@H]1[C@@H]2CC[C@@]2(C)[C@H]1CC[C@]2(C)O	nt	nt	nt	nt	-31	nt
SMILES	NPSR antag	RXFP1 agonist	HEK293 tox	TSHR antag	RXFP1 antagonist	PTHR1 agonist
Cc1c(N=Nc2c(O)[nH]c(=S)[nH]c2=O)c(=O)n(-c2ccccc2)n1C	-2%	-2%	-22%	13	12	i
CC(C)CNC(=S)N(Cc1ccco1)Cc1cc2cc3c(cc2[nH]c1=O)OCCO3	-43%	2%	?	0	3	-32%
COc1cc(N2C(=O)CC(=O)NC2=O)cc(OC)c1OC	nt	-2%	3%	-130*	-1	i
O=C1C=CC(=O)C2C1C1(Cl)C(Cl)=C(Cl)C2(Cl)C1(Cl)Cl (configuration not stated)	nt	nt	?	nt	-95*	-18%
CC(C)[C@@]1(NC(=O)[C@@H]2C=C3c4cccc5[nH]cc(c45)C[C@H]3N(C)C2)O[C@@]2(O)[C@@H]3CCCN3C(=O)[C@H](Cc3ccccc3)N2C1=O	-51%	1%	nt	2	nt	nt
CCCCOc1ccc(CCN)cc1Cl	7%	1%	-6%	11	-11	i
O=C(NCc1cccnc1)/C(=C/c1ccc(-c2cccc(Cl)c2)o1)S(=O)(=O)c1ccccc1	5µM*	-3%	?	-10	nt	-26%
CCN(CC)CCOc1ccc(/C(=C(/Cl)c2ccccc2)c2ccccc2)cc1	10µM*	0%	?	6	nt	0%
COc1ccc(-c2cc(CNc3nc(NC(C)C)nc4cc(-c5ccccc5)sc34)on2)cc1	nt	nt	?	nt	nt	i
S=C1CN=C(c2ccccc2)c2cc(Cl)ccc2N1	13µM*	0%	?	0	-111*	-34%
Cc1ccc(/C=C2\C(=O)NC(=S)N(c3ccccc3F)C2=O)s1	5µM*	2%	?	5	-6	-26%
C=CCN1C(=O)/C(=C/c2cccs2)C(=O)NC1=S	13µM*	-2%	11%	29	19	-22%
COC(=O)C1=C(c2ccc3ccccc3c2)C[C@@H]2CC[C@H]1N2C(=O)NCCCOC(C)C	nt	1%	-18%	-15	nt	i
Oc1ccc(Cl)cc1Cc1cc(Cl)ccc1O	-12%	2%	?	?	-32	-52%
